In PubChem BioAssay AID1259313 (Sanford-Burnham Center for Chemical Genomics, 2017):
Out of some 340,000 compounds screened, about 8,500 (2.5%) were called active.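 Rule for the calls: active = melting temperature shift of at least 10% of the positive control shift, at one fixed dose; inactive = the rest.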 The list comes from a sample in which actives are over-represented; it also holds similar structures and randomly drawn compounds.

Each compound was assayed on Glutamate receptor ionotropic, NMDA 3A (GRIN3A) ligand-binding domain (assay: NR3A LBD thermal stabilization by compounds – biophysical, differential scanning fluorimetry, uHTS, primary screen (AID 1259313)). Conditions: at 25 µM, hits give high values, 0% = protein alone, 100% = glycine-bound protein.

Question: With `O=C(O)Cc1ccc(NC(=O)Nc2cccc3ccccc23)cc1` as the compound, how does the Tm shift relative to glycine control read?
Answer: -1.31% (inactive)

Question: For `CC(Sc1nc(-c2ccccc2)cc(C(F)(F)F)n1)C(=O)Nc1ccc2c(c1)OCO2` (configuration not stated), which Tm shift relative to glycine control is on record?
Answer: -3.7% (inactive)

Question: With `O=C(Nc1nnc(COc2ccccc2)s1)Nc1ccccc1F` as the compound, how does the Tm shift relative to glycine control read?
Answer: 1.33% (inactive)

Question: `CCSc1nnc(SCC(=O)NNC(=O)c2ccccc2F)s1` was tested. Which Tm shift relative to glycine control did it give?
Answer: 0.44% (inactive)

Question: How did the Tm shift relative to glycine control turn out when `Cc1ccccc1NC(=O)C(C)c1ccc(-c2ccccc2)c(F)c1` (configuration not stated) was run?
Answer: -4.35% (inactive)

Question: For `Cc1cc(N=Nc2ccc3ccccc3c2)ccc1O`, which Tm shift relative to glycine control is on record?
Answer: 28.8% (active)

Question: `N#Cc1ccc(C2N=C(c3ccccc3)NO2)cc1` (configuration not stated) was tested. Which Tm shift relative to glycine control did it give?
Answer: 0.19% (inactive)

Question: For `COc1ccc(S(=O)(=O)Nc2ccc3cn[nH]c3c2)cc1[N+](=O)[O-]`, which Tm shift relative to glycine control is on record?
Answer: -8.84% (inactive)

Question: For `CCOC(=O)c1oc2c(CN3CCN(C)CC3)c(O)ccc2c(=O)c1-c1ccc(Br)cc1`, which Tm shift relative to glycine control is on record?
Answer: -3.94% (inactive)

Question: `Cc1ccc(S(=O)(=O)N2CCN(CC(=O)N/N=C/c3ccc(Br)s3)CC2)cc1` was tested. Which Tm shift relative to glycine control did it give?
Answer: 0.82% (inactive)

Question: Which Tm shift relative to glycine control does the source give for `Cc1sc2ncnc(N3CCC(C(=O)Nc4nc5ccc(Cl)cc5s4)CC3)c2c1C` here?
Answer: 7.43% (inactive)

Question: How did the Tm shift relative to glycine control turn out when `CC(c1ccccn1)N(CCN(C)C)C(=S)Nc1ccccc1F` (configuration not stated) was run?
Answer: 0% (inactive)

Question: Which Tm shift relative to glycine control does the source give for `N#CCc1c[nH]c2ccc([N+](=O)[O-])cc12` here?
Answer: 14% (active)

Question: Which Tm shift relative to glycine control does the source give for `Cc1ccccc1Nc1scc(-c2ccc(Br)cc2)[n+]1-c1ccccc1C` here?
Answer: 0.51% (inactive)

Question: With `CC(=O)NCC(O)c1ccc([N+](=O)[O-])cc1` (configuration not stated) as the compound, how does the Tm shift relative to glycine control read?
Answer: 12.1% (active)

Question: With `N/C(=N\S(=O)(=O)c1cc(C(F)(F)F)cc(C(F)(F)F)c1)c1cccs1` as the compound, how does the Tm shift relative to glycine control read?
Answer: -1.45% (inactive)

Question: `CC1CCCC(NC(=O)CSc2nccn2C)C1C` (configuration not stated) was tested. Which Tm shift relative to glycine control did it give?
Answer: 3.2% (inactive)

Question: For `CC(=O)N1C(=O)/C(=C2\SC(=S)N(NC(=O)c3ccc(O)cc3)C2=O)c2ccccc21`, which Tm shift relative to glycine control is on record?
Answer: 21.7% (active)

Question: `O=C(Nc1ccccc1)Nc1nnc(COc2ccccc2F)s1` was tested. Which Tm shift relative to glycine control did it give?
Answer: 38.9% (active)

Question: For `O=C(c1ccncc1)N1CCN(S(=O)(=O)c2cccc([N+](=O)[O-])c2)CC1`, which Tm shift relative to glycine control is on record?
Answer: 2.5% (inactive)

Question: `O=C(O)/C=C\C(=O)Nc1ccc(OCc2ccccc2)cc1` was tested. Which Tm shift relative to glycine control did it give?
Answer: -0.88% (inactive)

Question: For `NC(=O)CSc1c[nH]c2ccccc12`, which Tm shift relative to glycine control is on record?
Answer: 0.83% (inactive)

Question: For `CCCc1c(C(=O)N/N=C(\C)CCc2ccc(OC)cc2)nnn1-c1nonc1N`, which Tm shift relative to glycine control is on record?
Answer: 0.47% (inactive)

Question: `COc1ccc(CCNC2=C(Cl)C(=O)N(Cc3ccccc3)C2=O)cc1OC` was tested. Which Tm shift relative to glycine control did it give?
Answer: 2.81% (inactive)

Question: Which Tm shift relative to glycine control does the source give for `OCCCNc1nccc(-c2cc(Nc3cccc(Cl)c3)ncn2)n1` here?
Answer: 21.3% (active)

Question: For `COC(=O)C1(C)NC(c2ccc(C)cc2)C2C(=O)N(c3ccc(F)cc3)C(=O)C21` (configuration not stated), which Tm shift relative to glycine control is on record?
Answer: 2.13% (inactive)

Question: How did the Tm shift relative to glycine control turn out when `O=C(O)c1ccc2c(c1)C(=O)N(NC(=O)c1ccc(O)cc1)C2=O` was run?
Answer: 0.18% (inactive)
